Source: PubChem BioAssay AID1159580 (chemical genetic matrix, 2015)
Among all 5,500 compounds or so, about 2,000 (36%) were called active. Not shown: some 18% with an inconclusive outcome. Cut-off read from the data, not from the text of the source: active = normalized growth mostly below about 0.91 (no sharp cut-off); inconclusive = no clear call, values can overlap the other calls; inactive = mostly above about 0.92. The list shows a part of the results.

Assay: chemical genetic growth profiling, strain panel (AID 1159580);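 note: tested at 20 µM; growth read once vehicle control cultures reached saturation at 30 °C; 1 = growth at the plate median or of vehicle wells; lower values mean less growth of the strain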
Details: growth OD

Measured: normalized growth

COc1cnc(NS(=O)(=O)c2ccc(N)cc2)nc1
inactive: S. cerevisiae deletion strains, locus YJR075W, strain HOC1, stronger effect = lower value 0.978 | S. cerevisiae deletion strains, locus YKL009W, strain mrt4, stronger effect = lower value 0.994 | S. cerevisiae deletion strains, locus YKL068W, stronger effect = lower value 0.983 | S. cerevisiae deletion strains, locus YKL085W, strain MDH1 (second series), stronger effect = lower value 0.971 | S. cerevisiae deletion strains, locus YKL085W, strain MDH1, stronger effect = lower value 0.971 | S. cerevisiae deletion strains, locus YKL160W, strain elf1, stronger effect = lower value 0.999 | S. cerevisiae deletion strains, locus YKL190W, strain CNB1, stronger effect = lower value 0.979 | S. cerevisiae deletion strains, locus YKR001C, strain vps1, stronger effect = lower value 0.964 | S. cerevisiae deletion strains, locus YKR026C, strain gcn3, stronger effect = lower value 1 | S. cerevisiae deletion strains, locus YKR091W, strain srl3, stronger effect = lower value 0.998 | S. cerevisiae deletion strains, locus YLL001W, strain dnm1, stronger effect = lower value 0.966 | S. cerevisiae deletion strains, locus YLL026W, stronger effect = lower value 1 | S. cerevisiae deletion strains, locus YLL041C, strain sdh2, stronger effect = lower value 0.997 | S. cerevisiae deletion strains, locus YLR027C, strain aat2, stronger effect = lower value 1.01 | S. cerevisiae deletion strains, locus YLR039C, strain RIC1, stronger effect = lower value 0.969 | S. cerevisiae deletion strains, locus YLR058C, strain SHM2, stronger effect = lower value 0.976 | S. cerevisiae deletion strains, locus YLR102C, strain apc9, stronger effect = lower value 0.973 | S. cerevisiae deletion strains, locus YLR113W, strain HOG1, stronger effect = lower value 0.989 | S. cerevisiae deletion strains, locus YLR221C, strain rsa3, stronger effect = lower value 0.988 | S. cerevisiae deletion strains, locus YLR258W, strain gsy2, stronger effect = lower value 0.99 | S. cerevisiae deletion strains, locus YLR262C, strain YPT6 (second series), stronger effect = lower value 1.02 | S. cerevisiae deletion strains, locus YLR262C, strain YPT6, stronger effect = lower value 0.96 | S. cerevisiae deletion strains, locus YLR268W, strain sec22, stronger effect = lower value 0.888 | S. cerevisiae deletion strains, locus YLR320W, strain mms22, stronger effect = lower value 0.965 | S. cerevisiae deletion strains, locus YLR330W, strain CHS5, stronger effect = lower value 0.994 | S. cerevisiae deletion strains, locus YLR342W, strain FKS1 (second series), stronger effect = lower value 1.03 | S. cerevisiae deletion strains, locus YLR342W, strain FKS1, stronger effect = lower value 1.01 | S. cerevisiae deletion strains, locus YLR357W, strain rsc2, stronger effect = lower value 0.945 | S. cerevisiae deletion strains, locus YLR370C, strain arc18, stronger effect = lower value 1 | S. cerevisiae deletion strains, locus YLR371W, strain rom2, stronger effect = lower value 0.97 | S. cerevisiae deletion strains, locus YLR384C, strain iki3, stronger effect = lower value 1 | S. cerevisiae deletion strains, locus YLR418C, strain cdc73, stronger effect = lower value 0.99 | S. cerevisiae deletion strains, locus YML016C, strain PPZ1, stronger effect = lower value 0.993 | S. cerevisiae deletion strains, locus YML032C, strain rad52, stronger effect = lower value 0.97 | S. cerevisiae deletion strains, locus YML120C, strain ndi1, stronger effect = lower value 1.02 | S. cerevisiae deletion strains, locus YML124C, strain tub3, stronger effect = lower value 0.979 | S. cerevisiae deletion strains, locus YMR058W, strain fet3, stronger effect = lower value 1 | S. cerevisiae deletion strains, locus YMR078C, strain ctf18, stronger effect = lower value 0.976 | S. cerevisiae deletion strains, locus YMR125W, strain sto1, stronger effect = lower value 0.991 | S. cerevisiae deletion strains, locus YMR129W, stronger effect = lower value 0.985 | S. cerevisiae deletion strains, locus YMR205C, strain PFK2, stronger effect = lower value 0.998 | S. cerevisiae deletion strains, locus YMR223W, strain ubp8, stronger effect = lower value 0.979 | S. cerevisiae deletion strains, locus YMR231W, strain pep5, stronger effect = lower value 0.998 | S. cerevisiae deletion strains, locus YMR307W, strain GAS1, stronger effect = lower value 1.03 | S. cerevisiae deletion strains, locus YNL067W, strain RPL9B, stronger effect = lower value 0.982 | S. cerevisiae deletion strains, locus YNL071W, strain lat1, stronger effect = lower value 1.01 | S. cerevisiae deletion strains, locus YNL183C, strain NPR1, stronger effect = lower value 0.933 | S. cerevisiae deletion strains, locus YNL209W, strain ssb2, stronger effect = lower value 0.997 | S. cerevisiae deletion strains, locus YNL233W, strain BNI4, stronger effect = lower value 1 | S. cerevisiae deletion strains, locus YNL248C, strain rpa49, stronger effect = lower value 0.982 | S. cerevisiae deletion strains, locus YNL250W, strain rad50, stronger effect = lower value 0.982 | S. cerevisiae deletion strains, locus YNL271C, strain bni1, stronger effect = lower value 0.979 | S. cerevisiae deletion strains, locus YNL298W, strain CLA4, stronger effect = lower value 0.965 | S. cerevisiae deletion strains, locus YNL307C, strain MCK1, stronger effect = lower value 0.981 | S. cerevisiae deletion strains, locus YNL322C, strain KRE1 (second series), stronger effect = lower value 0.986 | S. cerevisiae deletion strains, locus YNR049C, strain mso1, stronger effect = lower value 1 | S. cerevisiae deletion strains, locus YNR052C, strain pop2, stronger effect = lower value 0.977 | S. cerevisiae deletion strains, locus YOL006C, strain TOP1, stronger effect = lower value 0.945 | S. cerevisiae deletion strains, locus YOL012C, strain htz1 0.813 | S. cerevisiae deletion strains, locus YOL147C, strain pex11, stronger effect = lower value 0.985 | S. cerevisiae deletion strains, locus YOR001W, strain rrp6, stronger effect = lower value 0.99 | S. cerevisiae deletion strains, locus YOR061W, strain CKA2, stronger effect = lower value 0.962 | S. cerevisiae deletion strains, locus YOR069W, strain VPS5, stronger effect = lower value 0.993 | S. cerevisiae deletion strains, locus YOR070C, strain gyp1, stronger effect = lower value 1.01 | S. cerevisiae deletion strains, locus YOR080W, strain dia2, stronger effect = lower value 0.98 | S. cerevisiae deletion strains, locus YOR083W, strain WHI5, stronger effect = lower value 0.943 | S. cerevisiae deletion strains, locus YOR106W, strain vam3, stronger effect = lower value 0.986 | S. cerevisiae deletion strains, locus YOR136W, strain idh2, stronger effect = lower value 0.987 | S. cerevisiae deletion strains, locus YOR144C, strain elg1, stronger effect = lower value 0.976 | S. cerevisiae deletion strains, locus YOR184W, strain ser1, stronger effect = lower value 0.985 | S. cerevisiae deletion strains, locus YOR231W, strain MKK1, stronger effect = lower value 0.99 | S. cerevisiae deletion strains, locus YOR265W, strain rbl2, stronger effect = lower value 1.02 | S. cerevisiae deletion strains, locus YOR270C, strain vph1, stronger effect = lower value 1.04 | S. cerevisiae deletion strains, locus YOR290C, strain snf2, stronger effect = lower value 0.984 | S. cerevisiae deletion strains, locus YOR316C, strain cot1, stronger effect = lower value 0.958 | S. cerevisiae deletion strains, locus YPL051W, strain arl3, stronger effect = lower value 0.999 | S. cerevisiae deletion strains, locus YPL055C, strain LGE1, stronger effect = lower value 0.949 | S. cerevisiae deletion strains, locus YPL078C, strain atp4, stronger effect = lower value 0.991 | S. cerevisiae deletion strains, locus YPL106C, strain sse1, stronger effect = lower value 0.952 | S. cerevisiae deletion strains, locus YPL240C, strain hsp82, stronger effect = lower value 1 | S. cerevisiae deletion strains, locus YPL256C, strain CLN2, stronger effect = lower value 0.99 | S. cerevisiae deletion strains, locus YPR119W, strain clb2, stronger effect = lower value 0.985 | S. cerevisiae deletion strains, locus YPR141C, strain kar3, stronger effect = lower value 0.96 | S. cerevisiae deletion strains, locus YPR163C, strain tif3, stronger effect = lower value 0.991 | S. cerevisiae deletion strains, locus YPR167C, strain met16, stronger effect = lower value 0.983 | S. cerevisiae deletion strains, strain wtn01, stronger effect = lower value 0.989 | S. cerevisiae strains, strain wild type, stronger effect = lower value 0.983
